Out of some 360,000 compounds screened, about 1,600 (0.44%) were called active. The sample as a whole holds a higher share of actives than the screen did. Values without a mark were called inactive.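 Rule for the calls: active = inhibition above the screen-wide average plus 3 SD (cut at about 13% in these data); inactive = the rest.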

In the experiment the target is Galanin receptor type 3 (Homo sapiens) (UniProt O60755). Put plainly: blockers of human galanin receptor 3 – cell-based, fluorescence readout, primary screen (AID 651719).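 Note: forskolin and galanin both at EC90 stimulate the cells; cAMP rise reported by CNG channel membrane potential dye signal; 0% = forskolin plus galanin with DMSO and 100% = forskolin alone.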 The following applies: HEK293 GalR3-CNG cAMP membrane potential fluorescence; at 3 µM; hits give high values.
Galanin receptor type 3 (Homo sapiens), sequence (O60755 1-299 limits assumed): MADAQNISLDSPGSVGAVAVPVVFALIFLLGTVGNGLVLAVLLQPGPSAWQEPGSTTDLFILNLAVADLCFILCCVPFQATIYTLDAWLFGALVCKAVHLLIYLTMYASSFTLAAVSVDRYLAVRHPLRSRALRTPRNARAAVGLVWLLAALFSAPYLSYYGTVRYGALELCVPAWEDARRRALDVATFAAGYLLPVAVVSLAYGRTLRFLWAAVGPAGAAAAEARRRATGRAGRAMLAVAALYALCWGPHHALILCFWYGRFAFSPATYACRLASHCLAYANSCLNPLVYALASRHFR
As for `CCCCCCCCCCCCn1ccc(=N)cc1`, the inhibition was 75.6% (active). With `COC(=O)C1=C(c2cc3ccccc3s2)C[C@@H]2CC[C@H]1N2C(=O)NC(C)C` the figure was -4.53%; with `COC(=O)C1=C(c2cc3ccccc3s2)C[C@@H]2CC[C@H]1N2C(=O)NCc1cccc2ccccc12`, 17.8% (active); with `COc1ccc(CN2CCN(c3ccccc3F)CC2)c(OC)c1`, -4.46%. With `Brc1ccc2c(c1)CNCc1cnnn1-2` the figure was -5.56%. With `O=S(=O)(c1ccccc1)N1CCC2CCNC2C1` (stereo not given) the figure was -5.66%. For `COc1cc(OC)cc(C(=O)NCCN2CCC3(CC2)C(=O)NCN3c2ccccc2)c1`, the inhibition is -6.02%. For the compound `COc1ccc(-n2c(-c3ccccc3)nc3ccccc3c2=O)cc1`, the inhibition is 16.9% (active).

For the compound `CS(=O)(=O)N1CCC2CCNC2C1` (stereo not given), the inhibition was 0.87%. As to `COc1ccc2c(c1)[C@@]13CCCCC1[C@@H](C2)NCC3` (stereo not given in full), the inhibition is -3.82%.

Consider `O=c1c2ccccc2nc(-c2ccccc2)n1-c1ccccn1`, for which the inhibition is -5.42%. With `C[C@]12CC[C@H](O)C[C@H]1CC[C@@H]1C2CC[C@]2(C)[C@@H](C3=CC(=O)OC3)[C@@H](O)C[C@]12O` (stereo not given in full) the figure was 30.2% (active); with `CC12CCC(O)CC1CCC1C2CCC2(C)C(C(=O)CC(O)C(F)(F)F)CCC12` (stereo not given), -1.5%. With `Clc1ccc([C@@H]2CC3CCC2N3)cn1` (stereo not given in full) the figure was -3.43%. With `CCN(CC)C(=O)[C@@H]1C=C2c3cccc4[nH]c(Br)c(c34)C[C@H]2N(C)C1` the figure was -11%; with `C/C=C/CC1(CC)C(=O)NC(=S)NC1=O`, -12.8%; with `Cc1ccc(-n2c(-c3ccc([N+](=O)[O-])cc3)nc3ccccc3c2=O)cc1`, -3.3%. For `O=c1[nH]c(=O)n(-c2ccccc2)c(O)c1C=NC12CN3CN(CN(C3)C1)C2`, the inhibition is 5.15%. For the compound `CCCC(C)n1[nH]c(=O)c2c1NC(=O)CSC2c1ccc(OC)c(OC)c1` (stereo not given), the inhibition is -3.1%. With `Cc1cc(N2CCNC[C@@H]2C)ccc1N1CC[C@H](O)C1` the figure was -7.28%; with `COC(=O)C1=C(c2cc3ccccc3s2)C[C@@H]2CC[C@H]1N2C(=O)NCCO`, -2.95%. With `CCC(C)NC1(c2ccccc2)CCCCC1` (stereo not given) the figure was -2.56%; with `COC1C(O)C(C)OC(OC2CCC3(C=O)C(CCC4C3CCC3(C)C(C5=CC(=O)OC5)CCC43O)C2)C1O` (stereo not given), 43% (active).

As for `CCN(CC)C(=O)c1ccc(NC(=O)c2cc(-n3cnnc3)ccc2Cl)cc1`, the inhibition is -1.92%. With `CCOC(=O)[C@]12Cc3ccccc3[C@H]1N(C1CCCCC1)C(=O)c1cc(OC)ccc12` the figure was -8.42%.

The term inhibition denotes the drop in the measured response relative to a control, in per cent.

Source of the values: PubChem BioAssay AID651719 (The Scripps Research Institute Molecular Screening Center, 2012).
